Pf growth 96h: Primary qHTS for delayed death inhibitors of the malarial parasite plastid, 96 hour incubation | Potency, µM (titrated, usually from 28.7 µM), actives largely listed as inhibitors | P. falciparum luciferase reporter growth, 96 h | 6.9% of 320,000 active
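Luminescence readout: decreased luciferase signal marks inhibited growth of reporter-expressing P. falciparum in infected red cells (2% hematocrit, 0.05% parasitemia final), exposed to compound two generations (96 h, 37 C, 5% CO2).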
Pf growth 48h: Primary qHTS for delayed death inhibitors of the malarial parasite plastid, 48 hour incubation | Potency, µM (highest dose often 28.7 µM), actives largely listed as inhibitors | P. falciparum luciferase growth in erythrocytes, 48 h | 5.9% of 310,000 active
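In quantitative HTS format, infected erythrocytes bearing luciferase-reporter parasites were treated for a single generation at 37 C. Luminescence after adding detection reagent served as the growth measure.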
Cycloheximide cs: Cycloheximide Counterscreen for Small Molecule Inhibitors of Shiga Toxin; max response, %; cell reporter, cycloheximide protein synthesis inhibition counterscreen; 12% of 300,000 active; in the data active = max response mostly above about 13%, no sharp cut-off; inactive = mostly below about 14%; note: read at 38.3 µM for the half of the compounds with a filed dose
Shiga inhibitor: A qHTS for Small Molecule Inhibitors of Shiga Toxin; Vero cells, Shiga toxin protein synthesis inhibition reporter; inhibition, % at 38.7 µM; 9.2% of 290,000 active; in the data active = inhibition mostly above about 28%, no sharp cut-off; inactive = mostly below about 43%
Of the large screens only hits and unclear results are named; the others gave an inactive call. Shown are actives, neighbours in structure and some others; about 21% of the full set was active somewhere. Unless noted, calls come from the whole dose curve; as a rule, active = well fitted inhibition curve with a large enough effect; inconclusive = small, poorly fitted or top-dose-only effect, or another doubt; inactive = no such curve, though single readings can be large or run the other way.

Cc1ccc2[nH]c3c(c2c1)CN(C(=O)CN1CCN(Cc2ccc4c(c2)OCO4)CC1)CC3	Pf growth 96h 9.3µM, Pf growth 48h inconclusive
Cc1ccc(SCC(=O)O/N=C(\N)c2ccncc2)cc1	Cycloheximide cs 37
CC(C)(C)c1cc[n+](CC(=O)Nc2cc(C(F)(F)F)ccc2N2CCOCC2)cc1	Pf growth 96h inconclusive, Pf growth 48h inconclusive
c1nnc(NC2=NCCC2)s1	none (no result: Pf growth 48h)
Cc1[nH]c(C)c(S(=O)(=O)NCc2ccc(Cl)cc2)c1C(=O)N1CCCC1	none
Cc1cc(C)cc(NC(=O)C2CCN(C(=O)[C@@H]3Cc4ccccc4CN3)CC2)c1	none
CCN(CCO)C(=O)c1ccc2nc(Cc3cccc(Cl)c3)oc2c1	none
Cc1ccc(C(=O)Nc2cccnc2)cc1S(=O)(=O)N1CCCCCC1	Pf growth 96h inconclusive, Pf growth 48h inconclusive, Cycloheximide cs 26
COc1ccc(S(=O)(=O)N(CC(=O)NCc2ccncc2)c2cc(C)cc(C)c2)cc1OC	Pf growth 48h inconclusive
CC1CCN(C(=O)c2[nH]cnc2C(=O)N[C@@H](C)C(=O)OCc2ccccc2)CC1	none
CCc1cc2c(=O)c(-c3nc(C)cs3)coc2cc1O	Cycloheximide cs 34.3, Shiga inhibitor 37.8
O=C1C2C3C=CC(CC3)C2C(=O)N1c1ccccc1F (stereo unspecified)	none
COc1ccc(-c2cc(=O)c3ccc(F)cc3[nH]2)cc1	none (no result: Pf growth 96h, Pf growth 48h)
CN(C)C(=O)N1CCC(C(=O)N2CCCC(C(=O)c3cccc4ccccc34)C2)CC1 (stereo unspecified)	Pf growth 96h inconclusive, Pf growth 48h inconclusive
COc1cc(/C=N/NC(=O)c2cc3ccccc3cc2O)ccc1OCCN1CCCCC1	Pf growth 96h inconclusive, Pf growth 48h inconclusive, Cycloheximide cs 42, Shiga inhibitor active
CN(C)/C=N/C(=S)Nc1ccc(Cl)cc1	Cycloheximide cs 35, Shiga inhibitor 65
CCOC(=O)[C@H]1[C@H]2COc3ccc(OC)cc3[C@@H]2N2C(=O)CN(Cc3ccc(C)cc3)C(=O)[C@@]12C	Pf growth 96h 3.7µM, Pf growth 48h 10µM (no result: Cycloheximide cs, Shiga inhibitor)
CSc1ccc(NC(=O)Nc2cc(C)ccn2)cc1	Cycloheximide cs 55, Shiga inhibitor 171
N/C(=N\OC(=O)CC1CCCCC1)c1ccc([N+](=O)[O-])cc1	Cycloheximide cs 18.4
O=C(Nc1ccc(S(=O)(=O)NC2=NCCCCC2)cc1)c1cc(F)c(F)cc1Cl	Pf growth 48h inconclusive (no result: Cycloheximide cs, Shiga inhibitor)
O=C(O)c1ccccc1C(=O)Nc1ccc(-n2ccc(C(F)(F)F)n2)cc1	none
Cc1ccc(NC(=O)N2C(=O)C3(OCCO3)c3ccccc32)cc1	Pf growth 96h 6.57µM, Cycloheximide cs 43.5, Shiga inhibitor 92.9
CCn1c(SCC(=O)N2CCCCC2C)nc2c1c(=O)n(C)c(=O)n2C (stereo unspecified)	none
Cc1ccc(-c2noc(-c3ccccc3Br)n2)cc1	Cycloheximide cs 35, Shiga inhibitor 65
O=C1CSC(=S)N1N=C1CCCCCC1	Cycloheximide cs 14.0
Cc1cccc(NC(=S)N/N=C/c2ccc3c(c2)OCO3)c1	Cycloheximide cs 49, Shiga inhibitor active
CN(CC1CCCCO1)C(=O)c1cc(COc2ccc(F)cc2Cl)on1 (stereo unspecified)	Pf growth 48h inconclusive
Cc1nc(OCC(=O)c2ccc(Cl)cc2)c(C#N)c2c1COC(C)(C)C2	Pf growth 96h 12µM (no result: Pf growth 48h)
CCOC(=O)C1CCN(C(=O)COc2ccc3c(C)cc(=O)oc3c2)CC1	Pf growth 48h inconclusive (no result: Cycloheximide cs, Shiga inhibitor)
CC(=O)Nc1ccc(NC(=O)CSc2ccc3nnc(-c4ccccn4)n3n2)cc1	none
COc1ccc(CC(=O)NCc2cccc(CNC(=O)Cc3ccc(OC)c(OC)c3)c2)cc1OC	Pf growth 96h 8.3µM
O=C(NNC(=O)c1ccccc1[N+](=O)[O-])c1ccco1	none
CCN(CC)C(=O)CSc1n[nH]c(=O)n1CCc1ccccc1	none
CCOc1ccc(Cl)cc1/C=N/NC(=O)c1ccccc1	Cycloheximide cs 28.9, Shiga inhibitor 65.3
COC(=O)c1ccc(NC(=S)NC2CCCCC2)cc1	Shiga inhibitor 41
O=C(Nc1cccc([N+](=O)[O-])c1)c1cccc(C(=O)Nc2cccc([N+](=O)[O-])c2)c1	Pf growth 96h inconclusive, Pf growth 48h 2.94µM
CCN(CC(=O)Nc1c(F)cccc1F)C(=O)Cc1csc(-c2ccccc2)n1	none (no result: Cycloheximide cs, Shiga inhibitor)
COC(=O)c1sc2nc(N)c(C#N)cc2c1N	Cycloheximide cs 30, Shiga inhibitor 73
O=C(CCc1nnc(-c2ccccc2)o1)NCc1cc(F)ccc1F	Pf growth 96h inconclusive, Cycloheximide cs 17
Clc1ccc(/C=N/Nc2ncnc3nc[nH]c23)cc1	Pf growth 96h 12µM, Pf growth 48h inconclusive, Cycloheximide cs 39
CCn1c(=O)c(=O)[nH]c2c(=O)oc3ccc(S(=O)(=O)Nc4ccccc4)cc3c21	none
N=C1C(c2nc3ccccc3c(=O)[nH]2)=C(O)CN1CCc1ccccc1	none (no result: Pf growth 48h)
Cc1sc(NC(=O)c2ccc(Br)s2)c(C(N)=O)c1C	Cycloheximide cs 51, Shiga inhibitor 69 (no result: Pf growth 96h)
CCOc1ccc(-c2cc(C(=O)NCCCn3ccnc3)c3ccccc3n2)cc1	Pf growth 48h inconclusive
CSCCC(C(=O)OC1CCOC1=O)N1C(=O)c2ccccc2C1=O (stereo unspecified)	none
CCCn1cnc2cc(NCc3ccc(Br)cc3)ccc21	Cycloheximide cs 29, Shiga inhibitor 64
CC1(C)CC(NC(=O)Cc2ccccc2)CC(C)(C)N1	Pf growth 96h inconclusive (no result: Shiga inhibitor)
O=C(c1ccoc1)N1CCC2(CCCN(Cc3ccc(F)c(F)c3)C2)C1 (stereo unspecified)	Pf growth 96h 12µM, Pf growth 48h inconclusive
O=C(CCc1c[nH]c2ccccc12)NCc1ccncc1	none
COc1ccccc1/C=C/C=C(\C#N)C(=O)NC(C)c1ccccc1 (stereo unspecified)	Pf growth 48h inconclusive, Cycloheximide cs 10.8
O=C(NC1CCN(C(=S)NCCc2ccccc2)CC1)C1CCCCC1	none
COc1ccc(NC(=O)CS(=O)(=O)Cc2ccccc2)c([N+](=O)[O-])c1	none
C=CCN1C(=O)[C@@H]2Cc3c([nH]c4ccccc34)C(c3cc(OC)c(OC)c(OC)c3)N2C1=S (stereo partly specified)	Pf growth 96h inconclusive, Pf growth 48h 8.28µM
Cc1ccc(/C(N)=N/OC(=O)C23CC4CC(CC(C4)C2)C3)cc1	Pf growth 96h inconclusive, Cycloheximide cs 23, Shiga inhibitor 101
O=C(NCCN1CCCCC1)Nc1ccc(F)cc1	Pf growth 96h inconclusive
CC1CN(C(c2cccs2)c2sc3ncnn3c2O)CC(C)O1 (stereo unspecified)	Pf growth 96h inconclusive
O=C(/C=C/c1ccccc1)Oc1ccc(C(=S)N2CCOCC2)cc1	none
CCN(CC)CCCn1c2c(c(SCC(=O)N3CCc4ccccc43)nc1=O)CCC2	Pf growth 48h inconclusive (no result: Cycloheximide cs, Shiga inhibitor)
CCn1c(SCc2nc(-c3ccc(OC)c(OC)c3)no2)nnc1-c1cccs1	Pf growth 96h inconclusive, Pf growth 48h inconclusive, Cycloheximide cs 15.4
COc1ccc(CN(C)C(=O)COC(=O)c2ccc(-c3ccccc3)cc2)c(OC)c1OC	Pf growth 48h inconclusive (no result: Cycloheximide cs, Shiga inhibitor)
Cc1ccc(NC(=O)Nc2ccc(F)cc2)nc1	Cycloheximide cs 47, Shiga inhibitor 65
CC(C)CNC(=O)CSc1ccc(S(=O)(=O)N(C)C2CCCCC2)cn1	Pf growth 48h 9.3µM (no result: Cycloheximide cs, Shiga inhibitor)
COc1ccc(S(=O)(=O)N2CCOC23CCN(C(=O)c2ccc(Cl)cc2Cl)CC3)cc1	Pf growth 48h inconclusive
O=C(NCC(=O)N1CCN(C(c2ccccc2)c2ccccc2)CC1)c1ccccc1F	none
CC1=C(C)/C(=N/OC(=O)c2cccc([N+](=O)[O-])c2)C=CC1=O	Pf growth 96h inconclusive, Pf growth 48h inconclusive, Cycloheximide cs 56, Shiga inhibitor 90
CC1CN(C(C)C)C(C)CC1OC(=O)c1ccccc1 (stereo unspecified)	none
Cc1ccc(-n2c(SCC(=O)N3CCOCC3)nnc2-c2cccnc2)cc1	Cycloheximide cs 24, Shiga inhibitor 56
